# Results reported in publication PMC4336329 (PLoS ONE, 2015).
# The whole screen tested about 310,000 compounds, of which about 14,000 (4.5%) showed an effect of 50% or more. Effects have a minus sign here. The sample holds strong results, similar compounds and a random draw of the others, so the mix is not that of the screen.
# Biological target: human ether-à-go-go-related gene (hERG) potassium channel (human, UniProt Q12809)
# Test: primary screen, population patch clamp on CHO cells stably expressing hERG; higher = less effect of the substance
# 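Note: peak tail current of the secondary pulse compared with the same well before compound.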
# human ether-à-go-go-related gene (hERG) potassium channel, sequence (Q12809 whole entry, looked up): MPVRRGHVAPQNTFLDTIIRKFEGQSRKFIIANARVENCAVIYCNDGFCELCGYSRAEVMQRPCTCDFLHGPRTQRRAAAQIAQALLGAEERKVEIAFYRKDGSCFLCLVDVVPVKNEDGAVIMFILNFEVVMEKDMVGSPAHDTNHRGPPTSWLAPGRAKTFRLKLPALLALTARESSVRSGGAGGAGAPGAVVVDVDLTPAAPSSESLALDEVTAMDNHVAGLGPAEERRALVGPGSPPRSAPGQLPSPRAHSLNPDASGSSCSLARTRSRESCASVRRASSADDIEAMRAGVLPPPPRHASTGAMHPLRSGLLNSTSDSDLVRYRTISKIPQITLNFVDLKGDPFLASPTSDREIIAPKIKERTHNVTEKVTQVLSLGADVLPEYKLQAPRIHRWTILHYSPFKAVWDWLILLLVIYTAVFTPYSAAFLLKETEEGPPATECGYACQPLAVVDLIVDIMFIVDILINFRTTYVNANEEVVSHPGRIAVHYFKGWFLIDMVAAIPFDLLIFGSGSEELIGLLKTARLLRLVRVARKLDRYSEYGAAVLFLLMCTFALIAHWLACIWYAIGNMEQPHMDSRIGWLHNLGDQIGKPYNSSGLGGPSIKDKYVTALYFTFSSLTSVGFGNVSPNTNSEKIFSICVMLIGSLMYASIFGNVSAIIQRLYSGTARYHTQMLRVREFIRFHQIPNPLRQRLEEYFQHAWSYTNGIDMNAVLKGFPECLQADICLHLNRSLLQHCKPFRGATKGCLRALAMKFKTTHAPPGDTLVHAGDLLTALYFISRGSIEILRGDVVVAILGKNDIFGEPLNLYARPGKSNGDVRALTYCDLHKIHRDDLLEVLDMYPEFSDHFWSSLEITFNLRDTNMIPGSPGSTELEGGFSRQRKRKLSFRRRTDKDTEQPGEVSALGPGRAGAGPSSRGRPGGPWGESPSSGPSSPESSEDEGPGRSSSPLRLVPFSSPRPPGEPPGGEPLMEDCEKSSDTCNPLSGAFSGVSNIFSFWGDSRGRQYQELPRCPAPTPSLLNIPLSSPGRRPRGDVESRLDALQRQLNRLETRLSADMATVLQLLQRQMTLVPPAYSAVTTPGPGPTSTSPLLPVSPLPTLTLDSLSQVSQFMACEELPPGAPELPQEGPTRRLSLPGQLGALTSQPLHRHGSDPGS
row,SMILES,"hERG current change (%, negative = inhibition) at 10uM [%]"
1,CCOc1ccc(N(C(=O)CNC(=O)c2ccco2)C(C(=O)NC2CCCC2)c2ccncc2)cc1 (centres unmarked),-10.7
2,CN(Cc1ccccc1N1CCCC1)C(=O)c1cc2cc(Cl)ccc2o1,-13.4
3,Cc1ccc(S(=O)(=O)N2CCOCC2)cc1NC(=O)CSc1nnc(C2CC2)n1C1CC1,-7.36
4,COc1ccc(C(=O)N/N=C/c2c(CO)cnc(C)c2O)cc1,-1.9
5,Cc1ccc(C(=O)Nc2ccc3c(c2)CCC3)cc1,14.7
6,Cc1cc(C(=O)NN=C2CCCCCCC2)c2ccccc2n1,5.42
7,COC(=O)c1cccc(S(=O)(=O)N2CCC(n3nnc4cc(F)ccc43)CC2)c1,-34.3
8,O=C(Nc1cnc2ccccn2c1=O)c1ccc(Cl)cc1,-23
9,CC(=O)c1ccc(OCCOc2ccc(C#N)cc2)cc1,-49.4
10,CCC(c1nnnn1C1CCCCC1)N1CCN(C2CCCC2)CC1.Cl (centres unmarked),-3.77
11,COc1ccccc1CNS(=O)(=O)c1ccc(C)cc1,7.04
12,CCCCC1=CC2=CC(=O)C(C)(OC(=O)CC)C(=O)C2=CN1Cc1ccccc1 (centres unmarked),-42.9
13,O=C(c1cccc([N+](=O)[O-])c1)N1CCN(c2ncccn2)CC1,-8.55
14,O=C(CCOc1ccccc1)Nc1ccnn1C1CCN(Cc2ccccc2)CC1,-50
15,CN(C)CC1CCCCC1OC(=O)c1ccc(Cl)cc1 (centres unmarked),-28.5
16,CCN(CC(=O)NCc1cccs1)CC(=O)Nc1c(Cl)ccc(C)c1Cl,-16.8
17,CCCc1nc2ccccc2c(=O)n1-c1ccc(OC)cc1,9.5
18,CN(C)CCNc1c2c(nc3ccccc13)CCC2,-0.291
19,Cc1nn(-c2ccccc2)c(N)c1Sc1ccccc1[N+](=O)[O-],-26.7
20,CCn1c(=S)sc2c(=O)n(-c3ccccc3)c(SC)nc21,-11.2
21,CC(CCc1ccc(O)cc1)NCCc1ccc(O)c(O)c1.Cl (centres unmarked),-13.9
22,Nc1nc2n(n1)C(c1ccccc1)CC(c1ccc(F)cc1)N2 (centres unmarked),-10.1

row,SMILES,"hERG current change (%, negative = inhibition) at 10uM [%]"
1,O=C(C1CCCN(S(=O)(=O)c2cccc3nsnc23)C1)N1CCCCCC1 (centres unmarked),-16.8
2,Br.CCOc1ccc(C2=CS/C(=C(\C#N)c3nnc4n3CCCCC4)N2CC)cc1,-47.3
3,Cc1ccc(C)c(Cn2c(=O)n(CCCC(=O)NCc3ccco3)c(=O)c3ccccc32)c1,0.892
4,COCc1ccc(C(=O)N(C)CC2CCCN(CCc3ccccc3F)C2)o1 (centres unmarked),-41
5,Cc1cc(C)c([C@@H]2C[C@H]3CN(C4CCCC4)C(=O)[C@]34CCCN24)c(-n2cccn2)c1,-80.7
6,CCCOC(=O)C1=C(C)NC2=C(C(=O)C(C(=O)OC)C(C)C2)C1c1ccc(N(CC)CC)cc1 (centres unmarked),-5.21
7,COc1cc(OC)c(CN2CCc3c([nH]c4ccccc34)C2)cc1Br,-54.9
8,Cc1ccnc(NC(=O)c2ccc(Cl)c(S(=O)(=O)N3CCCCC3)c2)c1,-79.1
9,Nc1c(-c2ccccc2)sc2ccc3ccccc3[n+]12.O=S(=O)([O-])c1ccccc1,-58.3
10,COc1ccc(C2=NN(C(=O)CN3CCCCC3)C(c3ccc(C)cc3)C2)cc1 (centres unmarked),-54.9
11,CCOc1ccc(N=Cc2c(O)c3ccccc3oc2=O)cc1,3.29
12,O=C(CN1C(=O)C2C3C=CC(C4CC34)C2C1=O)Oc1ccccc1 (centres unmarked),0.512
13,O=C(NNC1=Nc2cccc3cccc1c23)c1ccc(Br)cc1,4.78
14,Cc1ccc(C(O)c2ccc(-n3ccnc3)cc2)cc1 (centres unmarked),-1.74
15,CSc1ccc(N2CCN(CCCNC(=O)Nc3ccccc3F)CC2)cc1,-49.1
16,CN(C)c1ccc(/C=N/NC(=O)c2ccc(Cn3cc(Br)cn3)o2)cc1,-46.1
17,[Cl-].c1ccc(C[n+]2c(-c3ccccc3)csc2Nc2ccccc2)cc1,19.6
18,O=C(Nc1cccnc1)c1ccc(N2CCOCC2)c([N+](=O)[O-])c1,21.7
19,O=C(CN1CCN(S(=O)(=O)c2ccc(F)cc2)CC1)NCc1cccs1,-32.1
20,Cc1cc(=O)n(C)c(=O)n1CCCCOc1ccc([N+](=O)[O-])cc1,-68.9
21,CCN(CC)CC(O)Cn1c(C)c(-c2ccccc2)c2cc([N+](=O)[O-])ccc21.Cl (centres unmarked),-65.3
22,CCOc1ccc(C2N(c3ccc(OC)cc3)C(=O)C3CCCN32)cc1OC (centres unmarked),-3.49
